# Source: PubChem (National Center for Advancing Translational Sciences (NCATS))
# Sampled rows, rich in hits. Any-hit rate of the full collection: about 1%.
# WRN helicase inh-1 – qHTS for Inhibitors of WRN Helicase; Bifunctional 3'-5' exonuclease/ATP-dependent helicase WRN (Homo sapiens), Q14191; WRN helicase unwinding, fluorescent forked duplex, kinetic; Potency, µM (doses to about 114 µM), for the others: top-dose activity change, negative = inhibition, hits mostly inhibitors; 0.46% of 360,000 active; AID 651768, 2012; also: % is scaled to controls: 0 for no effect and ±100 for the full control effect; nearly all actives have a fitted effect of over 55% in size
#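 Kinetic fluorescence helicase assay: unwinding of a quenched forked DNA duplex (100 nM final) with 2 mM ATP final raises red fluorescence (525/598 nm). Compounds sat 15 min at room temperature with 20 nM WRN beforehand.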
# FEN1 inh-1 – qHTS Assay for the Inhibitors of Human Flap endonuclease 1 (FEN1); P39748; Recombinant FEN1 flap cleavage, fluorescence, 15 min; Potency, µM (series often up to 114 µM), for the others: at the top dose activity change, negative = inhibition, usual class: inhibitors; 0.35% of 390,000 active; also: % is scaled to controls: 0 for no effect and ±100 for the full control effect; nearly all actives have a fitted effect of over 65% in size
# Target sequence (P39748 whole entry, looked up): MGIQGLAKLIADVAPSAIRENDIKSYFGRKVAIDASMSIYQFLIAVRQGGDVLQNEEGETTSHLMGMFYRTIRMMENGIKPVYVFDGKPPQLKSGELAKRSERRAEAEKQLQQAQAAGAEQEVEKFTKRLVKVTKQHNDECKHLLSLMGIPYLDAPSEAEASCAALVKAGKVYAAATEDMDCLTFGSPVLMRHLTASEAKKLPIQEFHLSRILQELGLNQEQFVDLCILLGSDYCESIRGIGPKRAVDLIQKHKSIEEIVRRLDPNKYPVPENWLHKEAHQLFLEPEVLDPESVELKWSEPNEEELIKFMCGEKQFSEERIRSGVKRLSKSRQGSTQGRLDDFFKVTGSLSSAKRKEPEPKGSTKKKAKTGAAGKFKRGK
#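 Reaction started by adding substrate (50 nM final) to 10 nM enzyme after 15 min room-temperature compound preincubation. Reads at 0 and 15 min, with data normalized and fitted to a four-parameter Hill equation.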
# APE1 inh-1 – qHTS Assay for Inhibitors of the Human Apurinic/apyrimidinic Endonuclease 1 (APE1); recombinant APE1, TAMRA/BHQ-2 abasic DNA cleavage fluorescence; Potency, µM (doses to about 65.8 µM), without a hit: at the top dose activity change, negative = inhibition, usual class: inhibitors; 0.35% of 350,000 active; DNA repair nuclease/redox regulator APEX1 (Homo sapiens), P27695; AID 2517, 2012;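 also: plate controls were vehicle for no effect and reference inhibitor for full effect; nearly all actives have a fitted effect of over 55% in size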
# Target sequence (P27695 whole entry, looked up): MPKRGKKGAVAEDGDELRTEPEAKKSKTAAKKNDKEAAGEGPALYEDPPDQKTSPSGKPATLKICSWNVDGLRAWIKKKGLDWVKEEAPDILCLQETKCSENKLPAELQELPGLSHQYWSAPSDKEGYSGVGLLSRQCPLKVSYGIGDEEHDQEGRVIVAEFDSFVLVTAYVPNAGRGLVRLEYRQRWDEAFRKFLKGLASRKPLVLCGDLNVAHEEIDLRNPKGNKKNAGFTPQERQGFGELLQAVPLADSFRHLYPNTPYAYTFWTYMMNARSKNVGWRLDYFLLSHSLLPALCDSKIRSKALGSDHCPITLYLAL
#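 Substrate: short duplex with […] THF abasic site, 5'-TAMRA and 3'-BHQ-2, 50 nM final. APE1 at 0.75 nM, preincubated 15 min RT with compound. Fluorescence increase from first to third read measured activity.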
# L3MBTL1 block – qHTS Assay for the Inhibitors of L3MBTL1 | 0.66% of 230,000 active | Lethal(3)malignant brain tumor-like protein 1 (Homo sapiens), Q9Y468 | AlphaScreen L3MBTL1–H3K9me1 peptide binding | Potency, µM (highest dose often 57.1 µM), for the others: at the top dose activity, negative = inhibition, hits mostly inhibitors; also: % is scaled to controls: 0 for no effect and ±100 for the full control effect; nearly all actives have a fitted effect of over 60% in size
#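 First, the protein-peptide complex forms for 30 min at room temperature (L3MBTL1 50 nM, biotinylated H3K9me1 peptide 75 nM). Next, compounds are pin-transferred and incubated 30 min. Finally, AlphaScreen beads are added and read after 30 min.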
# RECQ1 inh-1 – qHTS Assay for Inhibitors of RecQ-Like Dna Helicase 1 (RECQ1) | RECQ1 DNA unwinding, red fluorescence kinetic read | Potency, µM (doses to about 57.3 µM), inactives show at the top dose activity, negative = inhibition, hits mostly inhibitors | 0.54% of 240,000 active;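 also: plate controls were vehicle for no effect and no enzyme for full effect; nearly all actives have a fitted effect of over 30% in size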
#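 RECQ1T1 50 nM; forked duplex (20 bp + 30-nt ss tails) 200 nM, ATP 2 mM final; pH 8.0, 2 mM MgCl2, 2.5 ug/ml poly(dI-dC); 15 min compound preincubation; discontinuous kinetic read over 2 h at RT.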
# BLM helicase inh-1 – qHTS Assay for Inhibitors of Bloom's syndrome helicase (BLM); 0.2% of 350,000 active; AID 2528, 2010; RecQ-like DNA helicase BLM (Homo sapiens), P54132; Potency, µM (series often up to 56.1 µM), for the others: at the highest dose activity change, negative = inhibition, hits mostly inhibitors; recombinant BLM DNA unwinding, fluorescence dequenching;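 also: plate controls were vehicle for no effect and no enzyme for full effect; nearly all actives have a fitted effect of over 35% in size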
# APE1 dye cs – Counterscreen for APE1 Inhibitors: Fluorescent Dye Displacement Assay | shares compounds with APE1 inh-1 | 7% of 480 active | DNA fluorescent dye displacement counterscreen, fluorescence | Potency, µM (titrated, usually from 28.5 µM), for the others: at the top dose activity change, negative = inhibition, hits mostly inhibitors;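 also: loss of thiazole orange fluorescence as the dye is displaced from duplex DNA; 0% = ThO with dsDNA and no compound and -100% = ThO without dsDNA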
# EndoIV counter – Counterscreen for APE1 Inhibitors: qHTS Assay for Inhibitors of Endonuclease IV; E. coli Endo IV, fluorogenic AP-site DNA cleavage; shares compounds with APE1 inh-1; Potency, µM (series often up to 27.1 µM), without a hit: top-dose activity change, negative = inhibition, most hits filed as inhibitors; 4% of 560 active;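 also: plate controls were uninhibited enzyme wells for no effect and no enzyme buffer wells for full effect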
# APE1 inh-2 – Confirmation qHTS Assay for Inhibitors of the Human Apurinic/apyrimidinic Endonuclease 1 (APE1); purified APE1, fluorogenic abasic-site DNA cleavage; shares compounds with APE1 inh-1; AID 2572, 2010; 44% of 750 active; Potency, µM (doses to about 57.1 µM), without a hit: at the top dose activity change, negative = inhibition, actives largely listed as inhibitors; also: % is scaled to controls: 0 for no effect and ±100 for the full control effect; nearly all actives have a fitted effect of over 30% in size
# APE1 FP inh – qHTS FP-Based Assay for Inhibitors of the Human Apurinic/apyrimidinic Endonuclease 1 (APE1) | shares compounds with APE1 inh-1 | APE1 binding to TAMRA-labelled double-stranded DNA, fluorescence polarization displacement | Potency, µM (doses to about 28.5 µM), for the others: at the highest dose activity, negative = inhibition, hits mostly inhibitors | 7% of 480 active | AID 2573, 2010; also: % is scaled to controls: 0 for no effect and ±100 for the full control effect
# RECQ1 inh conf – Confirmation qHTS Assay for Inhibitors of RecQ-Like Dna Helicase 1 (RECQ1); RECQ1 helicase DNA unwinding, fluorescence; shares compounds with RECQ1 inh-1; AID 2708, 2010; Potency, µM (top dose mostly 229 µM), without a hit: at the top dose activity change, negative = inhibition, most hits filed as inhibitors; 28% of 610 active; also: % is scaled to controls: 0 for no effect and ±100 for the full control effect; nearly all actives have a fitted effect of over 45% in size
# RECQ1 ADP FP – Counterscreen for RECQ1 Inhibitors: ADP Fluorescence Polarization Displacement Assay. shares compounds with RECQ1 inh-1. ADP fluorescence polarization displacement counterscreen. Potency, µM (highest dose often 228 µM), for inactives: at the highest dose activity change, negative = inhibition, most hits filed as inhibitors. 27% of 530 active. AID 2711, 2010; also: % is scaled to controls: 0 for no effect and ±100 for the full control effect; nearly all actives have a fitted effect of over 45% in size
# RECQ1 inh-2 – Confirmation qHTS Assay for Inhibitors of RecQ-Like Dna Helicase 1 (RECQ1) - Round 2 Cherry Picks | shares compounds with RECQ1 inh-1 | 15% of 1,100 active | recombinant RECQ1 DNA unwinding, red fluorescence | AID 504841, 2011 | Potency, µM (highest dose often 119 µM), inactives show top-dose activity, negative = inhibition, most hits filed as inhibitors; also: % is scaled to controls: 0 for no effect and ±100 for the full control effect; nearly all actives have a fitted effect of over 50% in size
# FEN1 inh-2 – qHTS Assay for the Inhibitors of FEN1: Confirmatory Assay for Cherry-picked Compounds; Potency, µM, most hits filed as inhibitors; shares compounds with FEN1 inh-1; FEN1 flap cleavage, TAMRA/BHQ2 fluorogenic DNA substrate; 79% of 880 active; also: nearly all actives have a fitted effect of over 60% in size
# WRN helicase inh-2 – qHTS for Inhibitors of WRN Helicase: Confirmatory Assay for Cherry-picked Compounds. Potency, µM (highest dose often 57.1 µM), inactives show at the top dose activity, negative = inhibition, usual class: inhibitors. WRN helicase DNA unwinding, fluorescence kinetic. AID 720497, 2013. 63% of 610 active. shares compounds with WRN helicase inh-1; also: nearly all actives have a fitted effect of over 65% in size
# TO DNA binding – qHTS for Inhibitors of WRN Helicase: Thiazole Orange DNA Binding Counterscreen; thiazole orange DNA binding displacement, fluorescence; Potency, µM (titrated, usually from 57.1 µM), without a hit: at the highest dose activity change, negative = inhibition, usual class: inhibitors; shares compounds with WRN helicase inh-1; AID 720499, 2013; 10% of 610 active;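 also: drop in dye fluorescence marks compound binding to DNA; % is scaled to controls: 0 for no effect and ±100 for the full control effect; nearly all actives have a fitted effect of over 60% in size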
# BLM helicase inh-2 – qHTS for Inhibitors of WRN Helicase: BLM Helicase Counterscreen for WRN Inhibitors; Potency, µM (top dose mostly 57.1 µM), for the others: at the highest dose activity change, negative = inhibition, most hits filed as inhibitors; shares compounds with WRN helicase inh-1; Recombinant BLM helicase DNA unwinding, red fluorescence; 60% of 610 active; AID 720503, 2013; also: nearly all actives have a fitted effect of over 60% in size
# The depositor's hits bear a star; i = inactive; ? = inconclusive; · = not tested or not shown; [ ] = dose if it differs, or a comment. Calls follow the shape of the dose curve; as a rule, active = well fitted curve in the direction sought with a large enough effect; inconclusive = small, poorly fitted or top-dose-only effect, or another doubt; inactive = no such curve, though single readings can be large; an effect the other way counts as inactive or inconclusive. Potency is read from the fitted curve at half-maximal effect.
SMILES,WRN helicase inh-1,FEN1 inh-1,APE1 inh-1,L3MBTL1 block,RECQ1 inh-1,BLM helicase inh-1,APE1 dye cs,EndoIV counter,APE1 inh-2,APE1 FP inh,RECQ1 inh conf,RECQ1 ADP FP,WRN helicase inh-2,TO DNA binding,BLM helicase inh-2,others
CCn1c(SCc2nc3sc(C(=O)O)c(C)c3c(=O)[nH]2)nc2ccccc21,20µM*,12.6µM*,20µM*,·,?,66.9%,·,·,?,·,·,·,6.81µM*,12.1µM*,19.2µM*,FEN1 inh-2=21.3*
COC(=O)c1sc2cccc(F)c2c1S(=O)(=O)N1CCN(c2ccccc2OC)CC1,·,4.7%,·,·,·,-6.8%,·,·,·,·,·,·,·,·,·,
O=C(O)c1ccc(-n2cccc2/C=C2/NC(=O)N(c3ccccc3)C2=O)cc1,35.5µM*,?,2.51µM*,·,25.1µM*,-2.2%,-2.6%,-11.5%,3.98µM*,12.6µM*,·,·,15.2µM*,-7.8%,7.64µM*,
CCOc1cc(NC(=O)C2CC2)c(OCC)cc1NC(=O)c1cccc(F)c1,-2.5%,1.3%,40.4%,·,·,-5.4%,·,·,·,·,·,·,·,·,·,
O=C(COc1ccccc1C(=O)N/N=C\c1ccc(O)c(O)c1)N/N=C/c1ccc(O)c(O)c1,0.267µM*,1.58µM*,2.82µM*,1.58µM*,1µM*,2µM*,6.31µM*,28.9%,2µM*,?,2.24µM*,-14.4%[91.9 µM],0.271µM*,19.2µM*,0.121µM*,FEN1 inh-2=16.9*
Cc1ccc(CNC(=O)CCS(=O)(=O)c2ccc(Br)cc2)cc1,25.1µM*,-4.0%,?,·,?,-17.2%,·,·,?,·,·,·,3.83µM*,5.41µM*,2.15µM*,RECQ1 inh-2=?
COc1ccc(Br)cc1/C=c1\sc2nc(-c3ccco3)nn2c1=O,35.5µM*,?,28.2µM*,7.94µM*,8.91µM*,-24.8%,?,6.1%,?,-13.6%,20µM*,?,17.1µM*,19.2µM*,7.64µM*,
Cc1ccc(NC(=O)CN2C(=O)S/C(=C/c3ccc(-c4cc(C(=O)O)ccc4C)o3)C2=O)cc1C,22.4µM*,35.5µM*,?,·,14.1µM*,?,149.2%,-3.5%,7.08µM*,10µM*,22.4µM*,?,7.64µM*,192.7%,5.41µM*,RECQ1 inh-2=?
Cc1c(C(=O)NCc2ccc3c(c2)cc(C)n3C)cccc1[N+](=O)[O-],-24.5%,-9.8%,?,-6.0%,?,-5.7%,·,·,·,·,·,·,·,·,·,RECQ1 inh-2=-9.0%
COC(=O)C1=CN(c2ccc3c(c2)OCO3)C(N)=C(C#N)C1c1ccccc1 (stereo not given),-3.5%,·,·,·,·,·,·,·,·,·,·,·,·,·,·,
Cc1ccc2nc(NC(=O)CCCC(=O)O)sc2c1,-14.8%,-6.1%,?,-1.9%,i,-3.8%,-5.4%,3.8%,?,-26.5%,·,·,·,·,·,
COc1cc(Cl)c(CC(=O)NO)cc1OC,·,-3.0%,·,·,·,·,·,·,·,·,·,·,·,·,·,
